Screening data from PubChem.
Most compounds without a hit are left out; they make up all but 3.3% or so of the library.
FAK inh: FAK (human) kinase inhibition | actives 0.84% (n = 97,000) | inhibition, %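 (tested at 7 µM)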 | biochemical FAK kinase activity assay | Q05397; in the data active means inhibition above about 19%;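 further: 0% = DMSO and 100% = reference compound high control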
ERb SRC1 inh: blocks coactivator binding to human estrogen receptor beta. actives 1.3% (n = 86,000). Q92731. inhibition, % at 25.6 µM. TR-FRET ER-beta LBD / SRC1-Cy5 peptide binding; receptor agonist-loaded with 1 µM estradiol;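 active means compounds whose percent inhibition of the receptor-coactivator binding signal exceeds about 50% in the single-dose screen, limit read from the data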;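 further: 0% = receptor plus peptide wells without compound and 100% = peptide-only wells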
ERa coact pot: ER-alpha (human) coactivator binding potentiation | actives 1.3% (n = 86,000) | TR-FRET ERalpha-LBD/SRC-Cy5 coactivator binding, 2 h; 100 = basal binding, no effect | P03372 | AID 639 | coactivator binding (% of control), % at 25.6 µM; in the data active means activity above about 200%;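 further: binding measured in presence of low estradiol as agonist stimulus; 0% = peptide alone without receptor and 100% = receptor with peptide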
Target sequence (P03372 whole entry, looked up, the tested form may be a part): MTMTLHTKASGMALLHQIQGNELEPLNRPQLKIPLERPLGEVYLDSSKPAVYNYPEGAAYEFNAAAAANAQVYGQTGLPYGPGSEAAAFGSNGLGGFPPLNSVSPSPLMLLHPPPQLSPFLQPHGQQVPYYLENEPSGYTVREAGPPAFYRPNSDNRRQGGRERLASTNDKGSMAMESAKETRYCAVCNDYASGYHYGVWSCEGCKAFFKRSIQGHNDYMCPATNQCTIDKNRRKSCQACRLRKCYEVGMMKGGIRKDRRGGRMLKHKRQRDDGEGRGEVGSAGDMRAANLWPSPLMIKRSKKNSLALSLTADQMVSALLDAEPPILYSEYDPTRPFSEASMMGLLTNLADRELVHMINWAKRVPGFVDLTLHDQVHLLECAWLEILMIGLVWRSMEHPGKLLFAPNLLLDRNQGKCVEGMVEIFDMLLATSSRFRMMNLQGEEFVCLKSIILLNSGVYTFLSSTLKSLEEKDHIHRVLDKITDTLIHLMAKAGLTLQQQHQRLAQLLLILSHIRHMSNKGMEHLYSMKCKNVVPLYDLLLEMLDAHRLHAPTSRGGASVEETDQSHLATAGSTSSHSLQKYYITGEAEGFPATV
ERa coact inh: blocks coactivator binding to human estrogen receptor alpha | TR-FRET ER-alpha LBD / SRC-1 peptide, estradiol-bound | AID 629 | P03372 | inhibition, % at 25.6 µM | actives 1.7% (n = 86,000); in the data active means inhibition above about 50%;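 further: 0% = receptor plus peptide control and 100% = peptide only without receptor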
Smad3 FoxH1 inh: Smad3 (human) transcription factor binding inhibition; P84022; TR-FRET Smad3/Dy647-FoxH1 peptide binding, europium anti-His; inhibition, % at 25 µM; actives 0.29% (n = 88,000);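 active means compounds that reduce the energy-transfer binding signal between the protein and its labelled peptide by more than half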;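 further: 0% = Smad3 plus labelled peptide maximal FRET and 100% = peptide-only background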
* hit, by the source's call; x = no result shown; [ ] = remark or other dose.

SMILES	FAK inh	ERb SRC1 inh	ERa coact pot	ERa coact inh	Smad3 FoxH1 inh
COc1cc(OC)c(C2CC(=O)N3CN(c4ccccc4)CSC3=C2C#N)cc1OC (stereo not given)	0	5	69	-16	6
Clc1ccccc1C(Nc1ncccn1)Nc1ncccn1	x	x	x	x	8
Cc1ccc(N2C(=O)[C@@H]3[C@H](C2=O)C2c4ccccc4C=CN2[C@@H]3C(=O)c2ccco2)c(C)c1 (stereo not given in full)	16	x	x	x	x
Nc1ccc2nc(-c3cccs3)[nH]c2c1	1	56*[fluorescence artefact?]	72	43	10
C=CCn1c(SCC(=O)c2ccc(O)c(O)c2)nnc1-c1ccccc1OC	5	48	94	10	6
NS(=O)(=O)c1ccc(N=Nc2ncccc2O)cc1	x	x	x	x	30
COc1cc2[nH]c(=O)n(CCC(=O)N3CCN(c4cccc(C)c4C)CC3)c(=O)c2cc1OC	1	7	116	53*[fluorescence artefact?]	5
Cc1ccc2ccc(C(Nc3ccccn3)c3ccccc3)c(O)c2n1 (stereo not given)	1	36	50	49	-10
Cc1ccc(-c2nnc(SCC(=O)Nc3sc(C)c(C)c3C#N)n2C)cc1	12	11	248*[fluorescence artefact?]	3	16
COc1cc2nncc(SCc3ccc(Cl)c(Cl)c3)c2cc1OC	x	x	x	x	-16
CCOC(=O)c1c(N)sc(=S)c2c1CCC2	0	70*	45	55*[fluorescence artefact?]	8
CCOC(=O)C(CC)(CCC(=O)O)c1csc(N)n1 (stereo not given)	0	8	98	-5	5
Nc1ccc2nc(-c3ccc(N)c(Cl)c3)[nH]c2c1	4	54*[fluorescence artefact?]	27	92*[fluorescence artefact?]	7
Cc1onc(-c2ccccc2Cl)c1C(=O)Nc1cccc2nsnc12	0	-10	263*[fluorescence artefact?]	-2	-2
c1ccc(-n2nnnc2-n2cnc3ccccc32)cc1	0	-4	113	-9	0
CN(C)S(=O)(=O)c1ccc(NC(=O)COC(=O)c2ccccn2)cc1	-4	-8	92	-3	2
O=C(Nc1ccc(F)cc1F)c1noc2c1CCC2	x	91*[fluorescence artefact?]	38	86*[fluorescence artefact?]	-14
O=S1(=O)CCN(c2ccccc2CC(c2c[nH]c3ccccc23)c2c[nH]c3ccccc23)CC1	x	x	x	x	88*
O=C(COC(=O)c1cn(-c2ccccc2)nc1-c1cccs1)NC1CC1	-1	10	202*	7	3
N#C/C(=C(\O)Cc1ccccc1)c1nc2ccccc2[nH]1	3	21	409*[fluorescence artefact?]	11	-2
Cc1ccc(OCc2ccoc2C(=O)O)cc1C	1	66*	32	62*	16
COc1ccc(-c2nnc(CSc3nc4ccccc4c(=O)n3C)o2)cc1OC	0	0	111	8	21
CCn1c(SCC(=O)Nc2ccc3c(c2)c2ccccc2n3CC)nnc1-c1cnccn1	x	29	105	74*	0
CC12CCC(=O)N1C(C(=O)OCC(=O)Nc1sccc1C#N)CS2 (stereo not given)	3	68*	37	91*[fluorescence artefact?]	14
COCCn1c(SCC(=O)Nc2sc(C)c(C)c2C#N)nnc1-c1ccc(OC)cc1	2	-6	125	-5	-8
SMILES	FAK inh	ERb SRC1 inh	ERa coact pot	ERa coact inh	Smad3 FoxH1 inh
COc1ccc(C)cc1NC(=O)c1cc2c(C)nc3ccccc3c2o1	x	58*[fluorescence artefact?]	204*[fluorescence artefact?]	66*[fluorescence artefact?]	4
Cn1c([N+](=O)[O-])cnc1CN1CCN(CCO)CC1	x	x	x	x	0
COC(=O)c1ccc(CSc2nnc(Nc3ccc(C)cc3)s2)o1	3	x	x	x	x
CSc1nnc(-c2ccco2)c(-c2ccco2)n1	8	91*[fluorescence artefact?]	7	90*[fluorescence artefact?]	28
COc1ccc(CSc2nnc(Cc3sc(-c4ccccc4)nc3-c3ccccc3)o2)cc1	2	-18	438*[fluorescence artefact?]	-41	1
COC(=O)c1ccccc1S(=O)(=O)N1Cc2cc([N+](=O)[O-])ccc2Oc2ccccc21	2	4	109	-5	12
CN(c1ccccc1C(=O)Nc1ccc2c(c1)OCO2)S(C)(=O)=O	-4	53*[fluorescence artefact?]	62	48	-5
O=c1cc(-c2ccccc2Cl)c2c([nH]1)CCC2	x	57*[fluorescence artefact?]	63	48	1
CSc1nc2ccc3nc(NC(=O)C4COc5ccccc5O4)sc3c2s1 (stereo not given)	4	12	209*[fluorescence artefact?]	18	13
CS(=O)(=O)N(CCc1ccccc1)CC(=O)Nc1ccc2c(c1)OCO2	1	46	47	62*[fluorescence artefact?]	6
Cc1sc(NC(=O)CSc2nnc(-c3ccc(F)cc3)o2)c(C#N)c1C	5	20	101	52*	6
Cc1cc(=O)oc2cc(OCC(=O)Nc3nnc(C(C)C)s3)ccc12	-5	9	488*	26	-285
O=C1CNCCCN2CCN(CCCNCC(=O)Nc3ccc(cc3)S(=O)(=O)c3ccc(cc3)NC(=O)CNCCCN3CCN(CCCNCC(=O)Nc4ccc(cc4)S(=O)(=O)c4ccc(cc4)N1)CC3)CC2	x	x	x	x	49
Cc1nn(-c2ccccc2)c(C)c1NC(=O)c1cccs1	1	-10	93	-3	-1
O=c1cc(CF)[nH]c(=S)[nH]1	x	x	x	x	3
Clc1ccccc1C(Nc1cnccn1)Nc1cnccn1	x	x	x	x	35
COc1cc(C)cc2c(-c3c(O)cc(O)c4c3C[C@H](C)N[C@@H]4C)cc(-c3cc(-c4c(O)cc(O)c5c4C[C@H](C)N[C@@H]5C)c4cc(C)cc(OC)c4c3O)c(O)c12	x	x	x	x	4
CN1CCc2c(sc(/N=C/c3ccco3)c2C(N)=O)C1	1	0	104	-9	-5
Cc1ccc(S(=O)(=O)NCCSc2nnnn2C)cc1	-6	75*[fluorescence artefact?]	112	-1	3
COc1cc2c3cc1Oc1cc(ccc1O)C[C@@H]1c4c(cc(OC)c(O)c4Oc4ccc(cc4)C[C@H]3[N+](C)(C)CC2)CC[N+]1(C)C	x	x	x	x	2
O=C(Cc1cccs1)Nc1nnc(COc2ccccc2)s1	1	37	76	56*	9
COc1ccc(NC(=O)c2cn(-c3ccccc3)nc2-c2cc3ccccc3o2)cc1	-5	x	x	x	x
N=c1c(-c2nc3ccccc3[nH]2)cc(C(=O)c2cccs2)nn1-c1ccc(Cl)cc1	10	52*	29	90*[fluorescence artefact?]	-6
O=C(C1CCCN1C(=O)c1cccs1)N1CCc2ccccc21 (stereo not given)	6	1	98	2	-1
Cc1ccc(OC2=NS(=O)(=O)c3ccccc32)cc1	-2	0	84	8	-9
c1ccc2sc(SCN(C3CCCCC3)C3CCCCC3)nc2c1	x	x	x	x	62*
CCOC(=O)Nc1nc(-c2ccccc2)c(C)s1	x	x	x	x	27
O=C(O)[C@H]([C@H]1NCCS1)N1C(=O)c2ccccc2C1=O	x	x	x	x	1
CCOC(=O)Cc1c(C)nc2c(-c3ccc(Cl)cc3)c(C)[nH]n2c1=O	-3	18	248*[fluorescence artefact?]	32	11
